The sample as a whole holds a higher share of hits than the screen did.
RE007 growth inh = less growth of the S. pombe RE007 Vpr strain; S. pombe RE007 Vpr strain, BacTiter-Glo ATP luminescence, 24 h; Potency, µM (titrated, usually from 92.2 µM), without a hit: at the top dose activity change, negative = less growth, hits mostly inhibitors; 360,000 compounds, 0.21% hits; AID 651644; active means well fitted falling curve with a large enough effect; inconclusive means small, poorly fitted or top-dose-only effect; inactive means no such curve, though single readings can be large or run the other way; further: potency means the concentration at half of the fitted maximal effect; on the % scale 0 is the no-effect control and ±100 the full control effect; nearly all actives have a fitted effect of over 50% in size
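Fission yeast strain RE007, carrying one chromosomally integrated HIV-1 vpr copy, was seeded at OD 0.01 in PMG+AL medium with 23 nL pinned compound. After 24 h at 30 °C and 99% humidity, viability was read by BacTiter-Glo luminescence.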
TbPYK inhibitor = T. brucei pyruvate kinase inhibition | 410,000 compounds, 0.12% hits | TbPYK enzyme, Kinase-Glo Plus ATP luminescence, 45 min | Q57TT1 | AID 624173 | Potency, µM (highest dose often 76.8 µM), without a hit: at the highest dose activity, negative = inhibition, hits mostly inhibitors; further: potency means the concentration at half of the fitted maximal effect; on the % scale 0 is the no-effect control and ±100 the full control effect; nearly all actives have a fitted effect of over 50% in size
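TbPYK + substrate in 50 mM TEA pH 7.2, 100 mM KCl, 10 mM MgCl2, 0.05% BSA, 0.01% Tween-20; cpd pinned; ADP 130 uM final; 45 min RT; Kinase-Glo Plus 10 min; luminescence endpoint.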
CHX counter = counter-screen for Shiga toxin inhibitors: cycloheximide protein synthesis inhibition; cell reporter, cycloheximide protein synthesis inhibition counterscreen; max response, %; 300,000 compounds, 12% hits; AID 2314; in the data active means max response mostly above about 13%, no sharp cut-off; inactive means mostly below about 14%; further: read at 38.3 µM for the half of the compounds with a filed dose; 0% is about no effect
Giardia FBPA inh = blocks Giardia fructose-bisphosphate aldolase activity. purified Giardia FBPA. 290,000 compounds, 0.71% hits. Potency, µM (titrated, usually from 59.6 µM), for the others: at the highest dose activity, negative = inhibition, actives largely listed as inhibitors. A8B2U2; further: potency means the concentration at half of the fitted maximal effect; on the % scale 0 is the no-effect control and ±100 the full control effect; nearly all actives have a fitted effect of over 55% in size
Target sequence (A8B2U2 whole entry, looked up): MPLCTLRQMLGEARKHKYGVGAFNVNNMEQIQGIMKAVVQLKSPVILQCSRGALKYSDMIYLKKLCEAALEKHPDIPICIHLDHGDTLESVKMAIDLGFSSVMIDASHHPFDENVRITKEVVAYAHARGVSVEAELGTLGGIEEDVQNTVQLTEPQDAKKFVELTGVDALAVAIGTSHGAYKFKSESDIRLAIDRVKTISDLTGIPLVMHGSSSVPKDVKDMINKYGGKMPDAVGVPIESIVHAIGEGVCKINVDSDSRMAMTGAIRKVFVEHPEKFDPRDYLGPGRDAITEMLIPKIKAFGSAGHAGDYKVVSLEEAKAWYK
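Giardia FBPA (40 nM reagent) was preincubated 10 min at RT with compound (up to 57.5 uM final), then substrate plus GAPDH/TPI/NAD/arsenate coupling system with diaphorase/resazurin was added; resorufin fluorescence (525/598 nm) was read after 20 min.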
Shiga toxin inh = blocks Shiga toxin action in Vero cells; Vero cells, Shiga toxin protein synthesis inhibition reporter; inhibition, % at 38.7 µM; 290,000 compounds, 9.2% hits; AID 2315; in the data active means inhibition mostly above about 28%, no sharp cut-off; inactive means mostly below about 43%; further: 0% is about no effect
LmPK inhibitor = inhibitors of Leishmania mexicana pyruvate kinase; Q27686; purified LmPK, Kinase-Glo ATP luminescence, 1 h; Potency, µM (highest dose often 57.5 µM), for inactives: top-dose activity change, negative = inhibition, most hits filed as inhibitors; 290,000 compounds, 0.37% hits; AID 1721; further: potency means the concentration at half of the fitted maximal effect; on the % scale 0 is the no-effect control and ±100 the full control effect
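qHTS format; LmPK 0.1 nM; substrates PEP 0.5 mM and ADP 0.1 mM. One-hour room-temperature incubation, then coupled luciferase luminescence; 0.5 nM enzyme wells mark activation.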
Numbers without * were called inactive; ? = inconclusive; . = no result shown; [ ] = another dose, or the depositor's remark. Unless noted, the call rests on the fitted dose curve; in most records, active means well fitted curve in the direction sought with a large enough effect; inconclusive means small, poorly fitted or top-dose-only effect, or another doubt; inactive means no such curve, though single readings can be large; an effect the other way counts as inactive or inconclusive.

SMILES	RE007 growth inh	TbPYK inhibitor	CHX counter	Giardia FBPA inh	Shiga toxin inh	LmPK inhibitor
COc1ccccc1C(=O)Nc1ccc(N2CCN(S(C)(=O)=O)CC2)cc1	1%	5%	11	1%	37*	1%
O=C(c1cc(-c2ccc(Cl)cc2)n(-c2ccc(Cl)cc2Cl)n1)N1CCOCC1	-18%	4%	-1	?	9	-3%
CCCCOc1ccc(CNC(=O)c2cnc3sc(N4CCCCCC4)nn3c2=O)cc1	.	-1%	.	.	.	.
Cn1c(=O)oc2cc(S(=O)(=O)NC(CC(=O)O)c3cccc(Br)c3)ccc21 (centres undefined)	.	-5%	.	.	.	.
C=CC1=C(C(=O)O)N2C(=O)[C@@H](NC(=O)/C(=N\O)c3csc(N)n3)[C@H]2SC1 (stereo in doubt)	-7%[18.4 µM]	-9%	.	.	.	.
CCCCC12CN3CC(C)(CN(C1)C3c1ccc(OCc3ccccc3)cc1)C2=O (centres undefined)	.	4%	.	.	.	.
Cc1cc(C)c2c(=O)n(CC(=O)Nc3ccc(Br)c(C)c3)sc2n1	?	8.9µM*	-2	-19%	19	-22%
O=C(CN1C(=O)CCC1=O)Nc1nc(-c2ccccn2)cs1	2%	-1%	-5	?	-10	-1%
CC(C)(C)c1cc(-n2ccnc2)n2ncc(-c3ccc(Cl)cc3)c2n1	-2%	5%	40*	-2%	59*	2%
COc1ccc(OCc2ccc(-c3nc(C#N)c(N4CCC(C)CC4)o3)o2)cc1	.	-1%	.	.	.	.
Cc1cc(C(=O)CN2CC(C)OC(C)C2)c(C)n1-c1ccccc1 (centres undefined)	-6%	-2%	13*	-8%	50*	-2%
CC(NC(=O)CSc1nc(-c2cccc(Cl)c2)nc2cc(=O)[nH]n12)c1nc2ccccc2n1C (centres undefined)	.	0%	.	.	.	.
O=S(=O)(c1ccc(Br)s1)N1CCN(c2ccc(F)cc2)CC1	5%	-5%	11	-13%	-4	1%
COc1ccc2c(c1OC)C(=O)N(c1ccccc1)C2=O	7%	2%	39*	5%	47*	-2%
COc1cccc(C(=O)NCC(C)(C)SCc2ccc(F)cc2)c1	-11%	2%	-3	5%	-7	0%
CCc1cc2cc(C)cc(C)c2[nH]c1=S	33%	11µM*	8	-7%	37	?
CCC(C)c1ccc(OCC(=O)Nc2ccc(Cl)cn2)cc1 (centres undefined)	7%[3.69 µM]	.	35*	3%	22	-8%
Cc1nn(C(=O)c2cccs2)c(N)c1-c1ccccc1	-7%	-6%	35*	0%	68*	0%
CC(C(=O)N1CCc2ccccc21)N(C)CC(=O)Nc1cccc(F)c1 (centres undefined)	11%	-3%	.	.	.	.
CC(=O)N(c1ccccc1)c1nc2ccccc2s1	10%	3%	.	.	.	.
O=C1NC(=O)C(=Cc2ccc(OCCOc3ccc([N+](=O)[O-])cc3)cc2)C(=O)N1	5%	?	9	-10%	11	-5%
C/C(=N\NC(=O)C1COc2ccccc2O1)c1ccc(C)o1 (centres undefined)	11%	-5%	-4	-2%	-9	0%
C=CC1=C2C=C(C3CC3)N(Cc3ccccc3)C=C2C(=O)C(C)(OC(=O)c2ccco2)C1=O (centres undefined)	.	.	.	?	.	-6%[11.5 µM]
Cc1ccc(S(=O)(=O)N(C)C)cc1NC(=S)N1CCc2ccccc21	-10%	-9%	-2	-22%	-10	16%
O=C(NC(=S)Nc1ccc(Br)cn1)c1cccs1	0%	3%	69*	?	105*	1%
SMILES	RE007 growth inh	TbPYK inhibitor	CHX counter	Giardia FBPA inh	Shiga toxin inh	LmPK inhibitor
Cc1cccc(NC(=O)NNC(=O)CCc2ccccc2)c1	19%	-4%	0	10%	-4	1%
COc1ccc(C(=O)Nc2cc(-c3cccc(C)c3)nn2-c2ccccc2)cc1	.	3%	.	.	.	.
c1ccc(NCCCNc2ccccc2)cc1	?	-1%	11*	-7%	16	7%
CCc1ccc2oc(-c3cc(N)ccc3Cl)nc2c1	16µM*	-3%	15*	-9%	21	-28%
Cc1cc(C(F)(F)F)c2c(N)c(C(=O)NCc3ccc(Cl)cc3)sc2n1	-10%	-11%	.	.	.	.
Cc1cccc(N=CC=C2OC(C)(C)C(C)(C)O2)c1	-13%	-6%	36*	0%	108*	1%
O=C(N/N=C/C=C/c1ccc2c(c1)OCO2)C(O)c1ccccc1 (centres undefined)	3%	-6%	11	0%	47*	3%
S=c1[nH]nc(-c2cc(-c3ccccc3)n[nH]2)n1/N=C/C(Br)=C/c1ccccc1	-12%	?	28*	1%	63*	2%
O=c1c2ccccc2c(C=Nc2cccc(S(=O)(=O)NCc3ccco3)c2)c(O)n1-c1ccc(Cl)cn1	1%	0%	44*	1%	51*	5%
Cc1ccnc(N=Cc2nc(-c3ccccc3Br)oc2O)c1	10%	-17%	27*	1%	118*	12%
O=C1c2ccccc2NC(c2ccc3c(c2)OCCO3)N1c1ccc2c(c1)OCCO2 (centres undefined)	-22%	-4%	44*	-5%	81*	-11%
CCCOc1ccc(C2C(=O)N(C3CCCCC3)CC(=O)N2CCc2ccccc2)cc1OC (centres undefined)	.	-1%	.	.	.	.
Cc1ccc(CNS(=O)(=O)c2cc(Br)cc3c2N(C(=O)C2CC2)CC3)cc1	.	0%	.	.	.	.
C/C(=C\C(=O)c1ccccc1)NCc1ccc(F)cc1	4%	1%	60*	-1%	110*	-1%
Cc1ccc(NC(=O)C2COc3ccccc3O2)c(C)c1 (centres undefined)	5%	-4%	23*	12%	.	1%
Cc1cc(C)n(C(=O)CSc2nc3ccccc3o2)n1	7%	5%	18*	16%	12	-1%
C/C(=N/NC(=O)OC(C)(C)C)c1ccco1	2%	-9%	29*	-2%	66*	?
COc1ccccc1CNC(=O)CCC1N=C2c3ccccc3N=C(SCC(N)=O)N2C1=O (centres undefined)	.	0%	.	.	.	.
Cc1ccc(-c2nc3ccccc3s2)cc1NC(=S)NC(=O)c1cccc2ccccc12	-6%	-26%	35*	1%	80*	0%
CS(=O)(=O)N1N=C(c2ccccc2)CC1c1ccc2nccnc2c1 (centres undefined)	-5%	-1%	18	1%	63*	0%
O=CN1CCCN(Cc2nc(-c3cccc(Cl)c3)no2)CC1	-2%	-6%	28*	1%	24	-2%
COc1nc(Nc2ccc(OC)c(Cl)c2)nc(OC)n1	-5%	-4%	8	1%	22	2%
Cc1ccc(NC(=O)c2cncc(Br)c2)c(O)c1	-18%	2%	35*	0%	66*	-3%
CN1N=C2c3ccccc3CCC2C1c1ccc(C(F)(F)F)cc1 (centres undefined)	-7%	-2%	2	0%	27	6%
Cc1cc(NCCCn2ccnc2)n2ncc(-c3ccc(Cl)cc3)c2n1	-1%	-2%	40*	6%	83*	-2%
O=C(NCc1ccco1)C1CCN(c2nnc(-n3cccc3)s2)CC1	-5%	-6%	16*	8%	16	2%
S=c1[nH]nc(-c2cc(-c3ccccc3)n[nH]2)n1/N=C/c1ccccc1	10%	?	1	10%	-4	-3%
